PubChem BioAssay (EPA / NIEHS)
Records with an inconclusive call do not appear. Active and inactive are the calls of the source. Rule for the calls, unless noted: active = hit-call score of the fitted dose curve at least 0.9, where 1 is the maximum; inconclusive = response in the unintended direction; inactive = score below 0.9.

Tests used:
[1] = TOX21_p53_BLA_p2_viability: Viability Assessment in the Tox21 HCT-116 p53 Agonism Beta-lactamase Assay, Phase 2 (AID 2283591);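 note: compound exposure lasted 16 h at 37 °C; actives lower the ATP signal meaning cytotoxicity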
Outline: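 HCT-116 p53-bla cells (4000/well) rested 5 h at 37C, then received compounds in DMSO (217-fold dilution) for 16 h at 37C, 5% CO2. After the CCF4 read, CellTiter-Glo was added; ATP luminescence was read after 30 min at room temperature.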

[2] = TOX21_p53_BLA_p3_viability: Viability Assessment in the Tox21 HCT-116 p53 Agonism Beta-lactamase Assay, Phase 3 (AID 2283593);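 note: cells exposed to compound for 16 h before reading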
Outline: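 HCT-116 cells (4000/well) rested 5 h at 37C, then got DMSO compounds by pin tool (217-fold dilution) for 16 h at 37C, 5% CO2. After the bla read, CellTiter-Glo was added and luminescence read at 30 min, room temperature.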

[3] = TOX21_p53_BLA_p4_viability: Viability Assessment in the Tox21 HCT-116 p53 Agonism Beta-lactamase Assay, Phase 4 (AID 2283597);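 note: hits lower the luminescence signal meaning cytotoxicity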
Outline: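 Cells plated, 5 h pre-incubation; DMSO compounds pinned (217-fold dilution); 16 h, 37C/5% CO2; CCF4-AM 2 h RT; CellTiter-Glo 30 min RT; luminescence read.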

[4] = TOX21_p53_BLA_p5_viability: Viability Assessment in the Tox21 HCT-116 p53 Agonism Beta-lactamase Assay, Phase 5 (AID 2283600)
Outline: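 4000 cells/well; 5 h pre-incubation; DMSO compounds pin-transferred, 217-fold dilution; 16 h, 37C/5% CO2; CCF4-AM 2 h RT; CellTiter-Glo 30 min RT; luminescence.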

[5] = target: Cellular tumor antigen p53 (Homo sapiens) (UniProt P04637); assay: TOX21_p53_BLA_p4_ratio: Tox21 HCT-116 p53 Agonism Beta-lactamase Assay, Ratio, Phase 4 (AID 2283601)
Sequence of Cellular tumor antigen p53 (Homo sapiens) (P04637 whole entry, looked up): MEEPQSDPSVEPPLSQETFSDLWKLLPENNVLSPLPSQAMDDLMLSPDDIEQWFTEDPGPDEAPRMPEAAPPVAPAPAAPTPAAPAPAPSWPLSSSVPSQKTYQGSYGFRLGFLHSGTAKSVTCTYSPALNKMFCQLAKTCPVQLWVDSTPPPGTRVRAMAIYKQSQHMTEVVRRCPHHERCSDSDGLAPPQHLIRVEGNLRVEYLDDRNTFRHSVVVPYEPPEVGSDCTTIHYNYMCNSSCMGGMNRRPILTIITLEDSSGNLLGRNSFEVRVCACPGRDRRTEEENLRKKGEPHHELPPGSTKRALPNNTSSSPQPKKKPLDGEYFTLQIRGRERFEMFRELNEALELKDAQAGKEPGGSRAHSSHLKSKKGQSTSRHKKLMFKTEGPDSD
Outline: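 HCT116 cells carrying an inducible beta-lactamase reporter were plated at 4000 cells/well, rested 5 h, then exposed to compounds in DMSO (217-fold dilution) for 16 h at 37C. CCF4-AM substrate was loaded 2 h at room temperature; 460/530 nm emission ratio scored gain-of-signal versus DMSO.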

[6] = system: Brachyury (BRA) Protein Expression, Deisenroth Lab, TBXT (gene 6862); assay: CCTE_Deisenroth_DEVTOX-GLR_legacy_Bra: (Legacy) CCTE's DevTox GLR-Endo Assay Evaluation of Brachyury (BRA) Protein Expression, Deisenroth Lab (AID 2284329; active = hit-call score of the fitted dose curve at least 0.9, where 1 is the maximum; inactive = score below 0.9)
Outline: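 RUES2-GLR human pluripotent cells differentiated 48 h with two 24-h-interval chemical exposures (1 nM - 200 uM, 10 points); fixed, nuclear-stained, imaged. Bra+ cell percentage (intensity 5x BMAD above pluripotent control median) fitted relative to 0.2% DMSO.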

[7] = CCTE_Deisenroth_DEVTOX-GLR_legacy_CellCount: (Legacy) Viability Assessment in CCTE's DevTox GLR-Endo Assay, Deisenroth Lab (AID 2284331; active = hit-call score of the fitted dose curve at least 0.9, where 1 is the maximum; inactive = score below 0.9); conditions: actives raise or lower the signal
Outline: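 RUES2-GLR human pluripotent cells were seeded 24 h, then differentiated 48 h with two compound doses at 24 h intervals (10-point, 1 nM - 200 uM). Fixed nuclei were imaged and counted; bidirectional fitting versus 0.2% DMSO.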

[8] = system: SRY-box transcription factor 2 (SOX2) Protein Expression, Deisenroth Lab, SOX2 (gene 6657); assay: CCTE_Deisenroth_DEVTOX-GLR_legacy_Sox2: (Legacy) CCTE's DevTox GLR-Endo Assay Evaluation of SRY-box transcription factor 2 (SOX2) Protein Expression, Deisenroth Lab (AID 2284346; active = hit-call score of the fitted dose curve at least 0.9, where 1 is the maximum; inactive = score below 0.9)
Outline: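 RUES2-GLR human pluripotent cells seeded 24 h, then differentiated 48 h in defined media with two chemical doses 24 h apart (10-point, 1 nM–200 uM). Fixed, nuclear-stained, imaged; % Sox2+ cells (>5x BMAD over endoderm control median), DMSO-subtracted, fitted upward.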

[9] = system: SRY-box transcription factor 2 (SOX2) Protein Expression, Deisenroth Lab, SOX2 (gene 6657); assay: CCTE_Deisenroth_DEVTOX-GLR_Endo_SOX2: CCTE's DevTox GLR-Endo Assay Evaluation of SRY-box transcription factor 2 (SOX2) Protein Expression, Deisenroth Lab (AID 2284412)
Outline: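 RUES2-GLR human pluripotent cells were seeded 24 h, then differentiated 48 h with two chemical exposures 24 h apart. Cells were fixed, nuclei stained and imaged by high-content microscopy. Endpoint is %SOX2+ cells over cell count, minus 0.2% DMSO control; 10-point series 1 nM–200 uM.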

[10] = system: Brachyury (BRA) Protein Expression, TBXT (gene 6862); assay: CCTE_Deisenroth_DEVTOX-GLR_Endo_BRA: CCTE's DevTox GLR-Endo Assay Evaluation of Brachyury (BRA) Protein Expression, Deisenroth Lab (AID 2284417; active = hit-call score of the fitted dose curve at least 0.9, where 1 is the maximum; inactive = score below 0.9)
Outline: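 Endpoint is the fraction of BRA reporter-positive cells over total nuclei, corrected by subtracting the 0.2% DMSO value. Chemicals (1 nM - 200 uM, 10 points) were dosed twice during 48 h differentiation of RUES2-GLR cells, read by imaging.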

[11] = CCTE_Deisenroth_DEVTOX-GLR_Endo_CellCount: Viability Assessment in CCTE's DevTox GLR-Endo Assay, Deisenroth Lab (AID 2284420; active = hit-call score of the fitted dose curve at least 0.9, where 1 is the maximum; inactive = score below 0.9)
Outline: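 Human pluripotent RUES2-GLR line; 24 h pre-seed; 48 h endoderm-directed differentiation; 2 doses, q24h; 10 conc., 1 nM - 200 uM; fix + nuclear dye; 5 fields/well imaged; readout = nuclei count, % change vs 0.2% DMSO; n=4.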

[12] = target: Cellular tumor antigen p53 (Homo sapiens) (UniProt P04637); assay: TOX21_p53_BLA_p5_ratio: Tox21 HCT-116 p53 Agonism Beta-lactamase Assay, Ratio, Phase 5 (AID 2283599)
Outline: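 HCT-116 cells carrying a p53-inducible beta-lactamase reporter were seeded at 4000 cells/well and dosed after 5 h with compound in DMSO (217-fold dilution). After 16 h at 37C, CCF4-AM substrate was added for 2 h, and the 460/530 nm emission ratio was scored as gain-of-signal versus DMSO.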

[13] = target: PGR (gene 5241) (UniProt P06401); assay: TOX21_PR_BLA_Followup_Antagonist_ratio: Tox21 HEK293 Progesterone Receptor (PR) Antagonism Beta-lactamase Follow-Up Assay, Ratio (AID 2283934)
Sequence of PGR (gene 5241) (P06401 whole entry, looked up): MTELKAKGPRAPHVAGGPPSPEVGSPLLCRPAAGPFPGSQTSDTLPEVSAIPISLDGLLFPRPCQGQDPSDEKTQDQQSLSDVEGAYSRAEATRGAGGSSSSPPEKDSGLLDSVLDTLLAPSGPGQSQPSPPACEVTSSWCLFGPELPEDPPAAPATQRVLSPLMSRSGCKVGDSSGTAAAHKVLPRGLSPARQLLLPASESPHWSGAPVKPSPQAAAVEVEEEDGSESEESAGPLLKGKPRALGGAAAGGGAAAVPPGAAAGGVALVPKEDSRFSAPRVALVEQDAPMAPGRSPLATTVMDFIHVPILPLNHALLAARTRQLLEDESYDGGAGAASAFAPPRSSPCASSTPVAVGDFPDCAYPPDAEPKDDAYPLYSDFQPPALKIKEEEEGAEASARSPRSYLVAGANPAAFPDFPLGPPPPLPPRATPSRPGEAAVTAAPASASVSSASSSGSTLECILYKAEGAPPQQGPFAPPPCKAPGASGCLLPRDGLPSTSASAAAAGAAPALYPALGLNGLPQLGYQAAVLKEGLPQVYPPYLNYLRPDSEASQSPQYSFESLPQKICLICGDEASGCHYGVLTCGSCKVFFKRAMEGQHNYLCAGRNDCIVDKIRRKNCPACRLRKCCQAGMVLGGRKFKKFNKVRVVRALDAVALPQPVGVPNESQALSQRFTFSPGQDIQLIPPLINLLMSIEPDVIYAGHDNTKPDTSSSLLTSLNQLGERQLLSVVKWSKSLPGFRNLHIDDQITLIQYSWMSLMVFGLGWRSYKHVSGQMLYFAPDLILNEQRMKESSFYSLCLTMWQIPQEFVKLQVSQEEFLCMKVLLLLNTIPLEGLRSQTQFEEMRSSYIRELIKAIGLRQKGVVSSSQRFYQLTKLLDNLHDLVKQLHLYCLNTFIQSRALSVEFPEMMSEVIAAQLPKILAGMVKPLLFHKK
Outline: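 PR-UAS-bla HEK293T cells, 3,000/well in 2% charcoal-stripped FBS, given compound plus 1nM R5020 agonist for 16 hr at 37C. Beta-lactamase FRET substrate 2 hours, ratio cleaved/uncleaved fluorescence; viability by CellTiter-Glo in same wells.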

[14] = TOX21_PR_BLA_Followup_Agonist_viability: Viability Assessment in the Tox21 HEK293 Progesterone Receptor (PR) Agonism Beta-lactamase Follow-Up Assay (AID 2283935);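 note: signal loss means lower viability so actives are cytotoxic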
Outline: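 PR-UAS-bla HEK293T cells in 2% charcoal-stripped FBS medium, plated 6 hr before compound addition, exposed 16 hr at 37C. Viability read by CellTiter-Glo ATP luminescence after 30 min at room temperature, in the same wells as the beta-lactamase readout.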

[15] = TOX21_PR_BLA_Followup_Antagonist_viability: Viability Assessment in the Tox21 HEK293 Progesterone Receptor (PR) Antagonism Beta-lactamase Follow-Up Assay (AID 2283936);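 note: hits lower the luminescence signal meaning cytotoxicity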
Outline: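 PR-UAS-bla HEK293T cells (3,000/well, 2% charcoal-stripped FBS) given compound plus R5020 agonist, 16 h at 37C. CellTiter-Glo added after bla read, 30 min at room temperature; luminescence loss indicates cytotoxicity.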

[16] = target: PGR (gene 5241) (UniProt P06401); assay: TOX21_PR_LUC_Followup_Antagonist: Tox21 HEK293 Progesterone Receptor (PR) Antagonism Luciferase Follow-Up Assay (AID 2283938);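 note: curve fitted upward as signal gain over DMSO baseline despite antagonist label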
Outline: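 Cells are grown 5 days in charcoal-stripped-FBS assay medium, plated, left 5 h, then dosed with compound and incubated 16 h. ONE-Glo reagent is added and luminescence read after 30 min.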

[17] = TOX21_PR_LUC_Followup_Agonist_viability: Viability Assessment in the Tox21 HEK293 Progesterone Receptor (PR) Agonism Luciferase Follow-Up Assay (AID 2283941);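 note: loss of signal means cytotoxicity so actives lower viability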
Outline: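 HEK293-PR-A-luc cells, kept in 10% charcoal-stripped FBS medium, were treated with compounds for 16 h at 37C. Viability read as cellular ATP by luciferase-coupled luminescence; loss of signal indicates cytotoxicity.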

Measured: AC50

CC1=C(C)C(=O)C(C(CCCCCC(=O)O)c2ccccc2)=C(C)C1=O (stereo not given)
inactive: [1] | [2] | [3] | [4] | [5]

CCCCCCCCCCCCCCCC(=O)OC[C@@H](NC(=O)C(Cl)Cl)[C@H](O)c1ccc([N+](=O)[O-])cc1
inactive: [1] | [2] | [3] | [4]

C[C@H]1O[C@@H](O[C@H]2CC[C@@]3(C)[C@H](CC[C@@H]4[C@@H]3C[C@@H](O)[C@]3(C)[C@@H](C5=CC(=O)OC5)CC[C@]43O)C2)C[C@H](O)[C@@H]1O[C@H]1C[C@H](O)[C@H](O[C@H]2C[C@H](O)[C@H](O[C@@H]3O[C@H](CO)[C@@H](O)[C@H](O)[C@H]3O)[C@@H](C)O2)[C@@H](C)O1
active: [1] 0.284 µM | [2] 0.296 µM | [3] 0.337 µM | [4] 0.353 µM

O=c1[nH][nH]c(=O)c2cc([N+](=O)[O-])ccc12
inactive: [1] | [2] | [3] | [4]

O=C(CCCN1CCC(O)(c2cccc(C(F)(F)F)c2)CC1)c1ccc(F)cc1
inactive: [1] | [2] | [3] | [4] | [5]

CCCC(=O)O[C@]1(C(=O)COC(=O)CC)[C@@H](C)C[C@H]2[C@@H]3CCC4=CC(=O)C=C[C@]4(C)[C@@]3(F)[C@@H](O)C[C@@]21C
inactive: [1] | [2] | [3] | [4]

c1cc(CN2CCCCC2)cc(OCCCNc2nc3ccccc3s2)c1
inactive: [1] | [2] | [3] | [4]

CCCCCN=C(N)N/N=C/c1c[nH]c2ccc(OC)cc12
active: [7] 5.09 µM | [9] 100 µM | [10] 143 µM | [11] 5.15 µM
inactive: [1] | [2] | [3] | [5] | [6] | [8]

CN(C)CCOC(c1ccccc1)c1ccccc1 (tested in a mixture with another compound)
inactive: [1] | [2] | [3] | [4]

CCOC(=O)C(C)O (stereo not given)
inactive: [1] | [2] | [3] | [4] | [5]

CC1(C)[C@H]2CC[C@](C)(C2)[C@H]1O
inactive: [1] | [2] | [3] | [5]

O=c1[nH]c2ccccc2n1CCCN1CCN(C(c2ccccc2)c2ccccc2)CC1
active: [3] 31.3 µM
inactive: [1] | [2] | [4]

CCN(CCCCOC(=O)c1ccc(OC)c(OC)c1)C(C)Cc1ccc(OC)cc1 (stereo not given)
inactive: [1] | [2] | [3] | [5]

CC(C)(CC(=O)O)C(=O)O
inactive: [1] | [2] | [12] | [4]

O=S(=O)(Oc1ccc(Cl)cc1)c1ccccc1
active: [13] 59.9 µM
inactive: [14] | [15] | [16] | [17]
